# Only some compounds are listed: those with a hit (about 1.2% of all), similar ones and a draw of the others.
# Tb PFK inh = blocks T. brucei phosphofructokinase; Potency, µM (highest dose often 57.5 µM), usual class: inhibitors; O15648; T. brucei PFK, ADP-Glo luminescence; AID 485367; hit rate 0.17% among 330,000; active = well fitted inhibition curve with a large enough effect; inconclusive = small, poorly fitted or top-dose-only effect, or effect the other way; note: nearly all actives have a fitted effect of over 60% in size
#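 1.25 nM PFK with 0.5 mM F6P and 0.1 mM ATP in 0.1 M TEA pH 8.0, 5 mM MgCl2, incubated 45 min at room temperature; ADP measured by ADP-Glo luminescence; compounds titrated up to 57 uM.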
# KCNH2 3.1 block = inhibitors of human KCNH2 3.1 potassium channel isoform; U2OS KCNH2 3.1, thallium flux FluxOr; hits give low values; activity change, % (tested at about 1.8 µM); hit rate 0.95% among 340,000; AID 720553;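 active = maximum activity change below -70%; inconclusive = maximum activity change from -70% to -50%; inactive = maximum activity change above -50%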;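 note: thallium influx rate constant from kinetic fluorescence after stimulation buffer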
#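 Virally transduced U2OS (3.1 isoform, 4 h infection in dark at RT) → overnight 37 C → FluxOr + Red40 in HBSS/HEPES, 45 min → stimulation buffer, 2 min kinetic read → rate constant vs DMSO controls.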
# PTAP TSG101 blk = blocks PTAP/TSG101 interaction to inhibit HIV-1 budding; Potency, µM (doses to about 115 µM), actives largely listed as inhibitors; Q99816; 340,000 tested, under 10 active; Fluorescence polarization, FITC-PTAP peptide / Tsg101 binding; AID 493005; active = well fitted inhibition curve with a large enough effect in the main read-out, with a control signal flat, not every such curve was filed as active; inconclusive = small, poorly fitted or top-dose-only effect, or effect the other way, or a change in a side signal; inactive = no such curve, though single readings can be large or run the other way
# Target sequence (Q99816 whole entry, looked up): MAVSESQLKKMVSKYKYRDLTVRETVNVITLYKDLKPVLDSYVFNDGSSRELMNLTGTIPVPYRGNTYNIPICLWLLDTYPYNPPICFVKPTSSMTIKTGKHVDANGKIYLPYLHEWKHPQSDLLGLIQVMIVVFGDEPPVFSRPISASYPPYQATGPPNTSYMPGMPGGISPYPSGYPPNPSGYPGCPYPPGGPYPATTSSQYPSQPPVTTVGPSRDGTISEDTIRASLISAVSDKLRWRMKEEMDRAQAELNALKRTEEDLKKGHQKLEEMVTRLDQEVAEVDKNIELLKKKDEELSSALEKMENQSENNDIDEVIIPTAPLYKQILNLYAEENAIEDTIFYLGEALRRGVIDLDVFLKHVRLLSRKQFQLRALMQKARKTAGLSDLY
#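 Fluorescence polarization binding of Tsg101 binding domain (10 uM final) to FITC-labeled PTAP peptide (50 nM final) in HEPES pH 7.5 buffer with NaCl, Tween 20, EDTA, TCEP. Compounds added before peptide; binding 20 min at RT.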
# KCNH2 WT inh = inhibitors of human wildtype KCNH2 potassium channel; hit rate 0.37% among 340,000; activity change, % at 1.84 µM; AID 720551; U2OS, BacMam KCNH2, thallium flux FluxOr; hits give low values;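 active = maximum activity change below -70%; inconclusive = maximum activity change between -70% and -50%; inactive = maximum activity change above -50%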
#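 U2OS cells were transduced with wild-type KCNH2 virus (2.03 x 10^8 / mL) for 4 h at room temperature, then cultured overnight at 37 C. Thallium flux was read with FluxOr dye. Rate constants were normalized to DMSO controls.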
# Numbers stand for hits; – = inactive; ? = inconclusive; · = no result shown; [ ] = dose if it differs, or a comment.
SMILES,Tb PFK inh,KCNH2 3.1 block,PTAP TSG101 blk,KCNH2 WT inh
CN1CCN(c2ccc(NC(=S)NC(=O)c3cccc4c(Cl)cccc34)cc2)CC1,–,-90.6,–,–
O=C(COC(=O)/C=C/c1ccc(OC(F)F)cc1)Nc1cccc(S(=O)(=O)N2CCCC2)c1,–,-85,–,–
CN1CCN(C(=O)C2=C[C@H](c3ccc4c(c3)OCO4)C[C@H](OCCCCO)O2)CC1,·,-90.7,–,–
Cc1ccc(NC(=O)CSc2nc3ccccc3c(=O)n2Cc2cccs2)cc1,–,-73,–,–
CCc1ccc2c(CN3CCN(S(=O)(=O)c4ccccc4F)CC3)cc(=O)oc2c1,–,-74.6,–,–
O=C(Nc1ccccc1Oc1cccnc1)C1CCCN(C/C=C/c2ccc(F)cc2)C1 (stereo not drawn),–,-93,–,-98
CCC(C)c1ccccc1NC(=O)COC(=O)C1=COCCO1 (stereo not drawn),–,–,–,–
COc1ccc(-n2nc(C(=O)NCC(=O)NCCC3=CCCCC3)c3ccccc3c2=O)cc1,–,–,–,–
O=S(=O)(NCc1ccccc1)c1ccc(-c2cnc(C3CC3)o2)cc1,–,–,–,–
CCN1CCCC1CNc1ncnc2c1[nH]c1ccc(Cl)cc12 (stereo not drawn),–,-110.4,–,-112.3
N=c1c(C(=O)NCC2CCCO2)cc2c(=O)n3ccccc3nc2n1Cc1ccc(Cl)cc1 (stereo not drawn),–,-131,–,–
Cc1cc(C)cc(NC(=O)CC2Oc3ccc(C)cc3NC2=O)c1 (stereo not drawn),–,–,–,–
COc1cc(NC(=O)CCN2CCN(C/C=C/c3ccccc3)CC2)cc(OC)c1,–,–,–,–
CCN1C(=NCC(C)C)N[C@@H](c2ccccc2)[C@H](C(=O)OC)[C@H]1C,–,·,·,·
CC1CC(C)CN(CCCCOc2ccc([N+](=O)[O-])cc2)C1 (stereo not drawn),–,-98.8,–,?
Nc1nc2ccccc2n1/N=C/c1ccc(-c2ccccc2)o1,–,-87,–,–
Nc1nc(-c2ccccc2)c(-c2ccccc2)n1N,–,–,–,–
CCCn1c(=S)[nH]c2sc3c(c2c1=O)CCCC3,–,–,–,-85.2
CCn1c(SCC(=O)Nc2sc(C)c(C)c2C#N)nnc1C(C)C,–,–,–,–
COc1ccc(-n2nc3c(c2NC(=O)COc2ccccc2OC)CS(=O)(=O)C3)cc1,·,–,·,–
COc1ccc(C(=O)NC2CC2)cc1OC1CCN(Cc2cc(C)c(C)cc2C)CC1,–,-75,–,?
CC(C)NC[C@H](O)COc1ccc(CC(N)=O)cc1,–,·,–,·
Cc1[nH]n(-c2ccc([N+](=O)[O-])cc2)c(=O)c1C=NCCN1CCN(C(=O)c2ccc(Br)cc2)CC1,–,-84.0,–,-107.8
Nc1c(C(=O)CSc2nccn2-c2cccc(F)c2)c(=O)[nH]c(=O)n1C1CC1,–,–,–,–
CCC1CN(C(=O)N2CCC(C(=O)NCCc3ccccc3OC)CC2)c2ccccc2O1 (stereo not drawn),–,–,–,–
SMILES,Tb PFK inh,KCNH2 3.1 block,PTAP TSG101 blk,KCNH2 WT inh
O=C(Cn1cc(Cl)ccc1=O)c1ccc(Cl)cc1,–,·,–,-134
COc1cc(/C=N/NC(=O)c2ccc(Cl)c(S(N)(=O)=O)c2)ccc1OCC(N)=O,–,–,–,-142.3
COc1ccc(NC(=O)CN(C)C(=O)c2cccc(S(=O)(=O)N3CCN(c4ccc(F)cc4)CC3)c2)cc1,·,–,–,–
CN(C)CCN(C)C1CN(Cc2ccc([N+](=O)[O-])cc2)S(=O)(=O)C1 (stereo not drawn),·,–,·,–
CC(C)Cc1nnc(NC(=O)CN2C(=O)NC3(CC(C)CC(C)(C)C3)C2=O)s1 (stereo not drawn),–,–,–,–
CC(C)NC(=O)C1CCN(C2CCN(Cc3nc4ccccc4s3)CC2)CC1,–,-118,–,–
CCN(CC)S(=O)(=O)c1ccc(N2CCOCC2)c(NS(=O)(=O)c2ccc(C)cc2)c1,–,–,–,–
COc1ccc(N2CCN(c3ncnc4scc(-c5ccccc5)c34)CC2)cc1,–,–,–,–
CC1=C(C(=O)N2CCOCC2)CC(CC(=O)NC2CC2)C(=O)N1Cc1ccccc1 (stereo not drawn),·,–,·,–
COc1cc(C)ccc1OCC(=O)NC1CCCCCC1,–,–,–,–
Cc1ccc(N(C(=O)CS(=O)CC(=O)Nc2ccc(F)cc2)C(C(=O)NC2CCCCC2)c2ccco2)cc1 (stereo not drawn),–,–,–,–
COc1ccc(-c2cc(-c3cccs3)nc3sc(C#N)c(N)c23)cc1,–,–,–,–
O=C(CCCNC(=O)/C(=C/c1ccc(Br)cc1)NC(=O)c1ccccc1)OCc1ccccc1,–,-113,–,–

# Screening data as filed in PubChem.
